# Measured values reported in PubChem BioAssay (NCI).
# Compounds without any hit were thinned out: in the full panel of roughly 83,000, 20% have a hit.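 Cells were grown in 96-well plates and exposed to the test compound at a single concentration for 48 hours; results are reported as percent growth, with values below 10 considered active.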 Values without a mark were called inactive. Activity calls are given as the source filed them.
# Test system: MDA-MB-468 breast
# Test: NCI-60 one-dose screen, 48 h (100 = growth as untreated, 0 = no growth, -100 = all killed)
# Conditions: 10 µM unless noted
row,SMILES,growth
1,Cc1cccc(/C=C2\CN(C(=O)OC(C)(C)C)C/C(=C\c3cccc(C)c3)C2=O)c1,103%
2,CC(=O)O[C@@H]1/C=C/C(=O)N[C@@H](C)CCC/C=C/[C@@H]2CCC[C@H]21,101%
3,CCOC(=O)c1c(NCC(=O)Nc2cccc([N+](=O)[O-])c2)sc(C(C)=O)c1C,-22.5% (active)
4,COc1ccc2c(c1)oc1c3[nH]c4ccccc4c3c3c(c21)C(=O)N(O)C3=O,-17.7% (active)
5,CNCc1cccc2c1OCCOCCOCCN(CCN1CCOCC1)S(=O)(=O)c1ccc(cc1)-c1cnc(N)c(n1)C(=O)N2,53.9%
6,COC(=O)CC1=C(c2ccc([N+](=O)[O-])cc2)CCC1=O,101%
7,COc1ccc(C(=O)Nc2ncc(Cc3ccc(F)cc3)s2)cc1,22.4%
8,CCCCC1(O)CCCCC1,94.9%
9,C=C(C)[C@@H]1CC[C@]2(C(=O)OC)CC[C@]3(C)[C@H](CC[C@@H]4[C@@](C)(CCc5nn[nH]n5)[C@H](C(=C)C)CC[C@]43C)[C@@H]12,-7.51% [100 µM] (active)
10,CCn1cc(C(=O)O)c(=O)c2cc(F)c(N3CCN(CC(=O)Nc4ccc(C(C)=O)cc4)CC3)cc21,108%
11,COc1cccc(C2C(C#N)=C(N)Oc3cc(OCCCCCC[P+](c4ccccc4)(c4ccccc4)c4ccccc4)ccc32)c1 (configuration not stated),-64.3% (active)
12,COc1ccc(/C=C2\SC(=O)N(CN3CCN(c4cc5c(cc4F)c(=O)c(C(=O)O)cn5C4CC4)CC3)C2=O)cc1,108%
